These results are taken from PubChem BioAssay (NCATS).

The target of assay [1] is Luciferin 4-monooxygenase (Photinus pyralis) (UniProt P08659). In words: Biochemical firefly luciferase enzyme assay for NPC (AID 624030).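 Further: purified P. pyralis luciferase at 10 nM with luciferin and ATP substrate; nearly all actives have a fitted effect of over 70% in size.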 Put shortly:
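Purified P. pyralis luciferase at 10 nM in 50 mM Tris Acetate (final), luminescence read within 5 minutes of enzyme addition to compounds. Activity normalised to PTC124 versus DMSO; concentration-response curves classed by r2, magnitude and activity.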

Assay [2] is described as follows: S16 Schwann cell viability assay (CellTiter-Glo assay) (AID 624031). Further: nearly all actives have a fitted effect of over 70% in size. Further: potency means the concentration at half of the fitted maximal effect. An outline of the steps:
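Luminescent ATP read-out (CellTiter-Glo) after 24 h compound exposure of native S16 rat Schwann cells at 37 °C. Signals were normalized between cell-free wells and DMSO-treated cells, set as 0% activity.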
On the technique in general: Cellular ATP, detected with luciferase, serves as a proxy for viable cell number.

The nature of assay [3]: S16 Schwann cell PMP22 intronic element beta-lactamase assay (AID 624044; calls by dose curve; further: nearly all actives have a fitted effect of over 15% in size; further: potency means the concentration at half of the fitted maximal effect). Put shortly:
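Beta-lactamase reporter under a PMP22 intronic regulatory element in stable S16 rat Schwann cells; 24 h compound exposure. 460 nm blue signal normalized between DMSO (0%) and potassium clavulanate, with 535 nm FRET tracking viability; curves classed by r2 and response.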

Another assay concerns CP215. In words: qHTS profiling for inhibitors of Plasmodium falciparum proliferation (AID 504749). Further: nearly all actives have a fitted effect of over 60% in size. Further: potency means the concentration at half of the fitted maximal effect. Particulars: P. falciparum in erythrocytes, SYBR Green DNA, 72 h; series mostly up to 28.7 µM. Put shortly:
(§1)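 SYBR Green fluorescence (ex 485 nm, em 535 nm) reports parasite DNA after 72 h compound exposure of infected red cells at 0.3% parasitemia, 2.5% hematocrit; signal normalized to 0.29 uM artemisinin and vehicle wells.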
For orientation: qHTS replaces the single test concentration by a dilution series.

For another assay, the system named is CP260. The assay is described as above. Particulars: P. falciparum in erythrocytes, SYBR Green DNA, 72 h; series mostly up to 28.7 µM. An outline of the steps: as §1
The test system of a further assay is DIV14. Described as above. Conditions: P. falciparum in erythrocytes, SYBR Green DNA, 72 h; series mostly up to 28.7 µM. An outline of the steps: as §1
In another assay the test system is DIV17. The description is as above. Particulars: P. falciparum in erythrocytes, SYBR Green DNA, 72 h; series mostly up to 28.7 µM. Put shortly: as §1
The subject of a further assay is ICS. The description is as above. Particulars: P. falciparum in erythrocytes, SYBR Green DNA, 72 h; series mostly up to 28.7 µM. Put shortly: as §1
The subject of a further assay is W2. The assay is described as above. Particulars: P. falciparum in erythrocytes, SYBR Green DNA, 72 h; series mostly up to 28.7 µM. Put shortly:
as §1

In a further assay the test system is CP256. The assay is described as above. Conditions: P. falciparum in erythrocytes, SYBR Green DNA, 72 h; series mostly up to 28.7 µM. Put shortly:
as §1

For the next assay, the system named is GB4. The assay is described as above. Conditions: P. falciparum in erythrocytes, SYBR Green DNA, 72 h; series mostly up to 28.7 µM. Put shortly: as §1
In assay [4] the target is DNA dC->dU-editing enzyme APOBEC-3G (Homo sapiens) (UniProt Q9HC16). In words: qHTS for inhibitors of Vif-A3G interactions: Validation (AID 588379). An outline of the steps: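 Yellow fluorescence (Ex 488, Em 500-530) of Vif-coexpressing HeLa A3G-eYFP cells, scanned by Acumen cytometer, reports blocked A3G degradation. Cells plated at 700/well overnight at 37 deg C before compound addition, then a further overnight compound incubation at 37 deg C.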
DNA dC->dU-editing enzyme APOBEC-3G (Homo sapiens), sequence (Q9HC16 whole entry, looked up): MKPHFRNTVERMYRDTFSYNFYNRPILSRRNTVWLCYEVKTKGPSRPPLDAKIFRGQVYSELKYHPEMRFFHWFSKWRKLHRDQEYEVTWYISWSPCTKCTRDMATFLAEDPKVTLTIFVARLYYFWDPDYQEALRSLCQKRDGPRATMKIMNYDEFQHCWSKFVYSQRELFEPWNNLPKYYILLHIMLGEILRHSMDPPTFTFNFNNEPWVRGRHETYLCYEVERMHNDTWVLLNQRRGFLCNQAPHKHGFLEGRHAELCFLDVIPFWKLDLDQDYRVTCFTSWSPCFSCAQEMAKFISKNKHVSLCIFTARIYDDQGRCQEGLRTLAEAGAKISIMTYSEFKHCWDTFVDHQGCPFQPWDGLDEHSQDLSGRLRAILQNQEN

For assay [5], the target named is Mitogen-activated protein kinase 10 (Mus musculus) (UniProt Q61831). In words: JNK3 AlphaScreen Assay (AID 530; active means well fitted curve in either direction with a large enough effect, not every such curve was filed as active;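 further: kinase came from lysate of stimulated human HepG2 cells; signal reports phosphorylation of biotinylated GST-cJun 1-79 at Ser73 with 10 µM ATP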). Put shortly: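 HepG2 lysate (IL-1b/TNFa pre-activated) + biotin-GST-cJun 1-79 + anti-pSer73 cJun; cpd titration, 15 min RT; ATP 10 uM start; Tris pH 7.6, MgCl2, DTT, vanadate; beads in EDTA buffer; AlphaScreen.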
For orientation: In Alpha technology, singlet oxygen from a donor bead excites a nearby acceptor bead.

The structures appear in SMILES notation. Records with an inconclusive call do not appear. Active and inactive are the calls of the source. Unless noted, the call rests on the fitted dose curve; in most records, active means well fitted curve in the direction sought with a large enough effect; inconclusive means small, poorly fitted or top-dose-only effect, or another doubt; inactive means no such curve, though single readings can be large; an effect the other way counts as inactive or inconclusive. Numbered stars: 1 amine (or outer) side, 2 acyl side, 3 side chain; on linkers, the order of the positions; unused ones are H or OH. Bridge positions count the residues as written; N and C are the ends. Square brackets hold non-standard residues; d marks the D form. Peptide text beside a SMILES is read from it. * marks the point of attachment. ξ: configuration not given here. ΔAla(Z-3-ureido) = NC(=O)N/C=C(\N)C(=O)O; X2 = NC1=NC(O)CC(C(N[*:1])C(=O)[*:2])N1; ξβ3hOrn = NCCCC(N)CC(=O)*; Orn = NCCC[CH](N)C(=O)O; Dap = NC[CH](N)C(=O)O

Luciferin 4-monooxygenase (Photinus pyralis), sequence (P08659 whole entry, looked up): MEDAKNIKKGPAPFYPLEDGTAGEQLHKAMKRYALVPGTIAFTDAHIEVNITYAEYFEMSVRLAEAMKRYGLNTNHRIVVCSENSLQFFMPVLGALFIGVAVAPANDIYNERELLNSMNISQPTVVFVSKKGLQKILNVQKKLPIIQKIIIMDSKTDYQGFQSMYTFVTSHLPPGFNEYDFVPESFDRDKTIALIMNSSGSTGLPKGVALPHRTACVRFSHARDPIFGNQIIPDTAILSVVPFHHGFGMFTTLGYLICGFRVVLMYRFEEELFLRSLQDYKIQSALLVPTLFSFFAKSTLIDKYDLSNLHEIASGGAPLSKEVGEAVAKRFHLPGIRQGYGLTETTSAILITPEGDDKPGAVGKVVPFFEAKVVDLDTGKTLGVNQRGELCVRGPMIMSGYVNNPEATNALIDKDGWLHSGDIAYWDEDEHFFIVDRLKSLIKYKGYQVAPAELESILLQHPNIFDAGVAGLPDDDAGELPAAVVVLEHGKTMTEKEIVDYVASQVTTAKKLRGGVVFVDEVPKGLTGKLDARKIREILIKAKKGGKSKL

In the case of `Cn1cc(O)nc1NC(=O)Nc1cccc(Cl)c1`, the Potency entry (in [1]; in [2]; in assay [3]; in the assay on CP215; in the assay on CP260; in the assay on DIV14) was “inactive” in each case. For the same compound, the Potency entry with DIV17, with ICS and with W2 was “inactive” throughout.
Turning to `C=CC1=C(C(=O)O)N2C(=O)[C@@H](NC(=O)C(N=O)c3csc(N)n3)[C@H]2SC1` (stereo partly drawn), the Potency entry (in assay [1]; in [2]; in assay [3]; with CP215; in the assay with CP256; with CP260) was “inactive” throughout. Moreover, the Potency result with DIV14, in the assay on DIV17, with GB4 and in the assay on ICS was “inactive” each time.
For the compound `COC(=O)CCC(C)C1CCC2C3C(C[C@H](O)C12C)C1(C)CC[C@@H](O)CC1C[C@H]3O` (stereo partly drawn), in assay [4], the Potency entry was “inactive”.
Same read-out and setting: to `O=c1cc(-c2ccc(O)cc2)oc2cccc(O)c12` belongs “inactive”.
Regarding `COc1ccc(-c2nc3ccc(C4=C(C)CC(=O)NN4)cc3[nH]2)cc1`, the Potency entry (in assay [3]; in the assay on CP260) was “inactive” each time.
For the compound `O=C1CC(c2ccccc2O)Oc2ccc(O)cc21` (stereo not drawn), the Potency entry in [4] was “inactive”.
Still for that read-out and setting: to `COc1ccc2c(c1OC)C(Cc1ccccc1)N1CCc3cc4c(cc3C1=C2)OCO4` (stereo not drawn) belongs “inactive”.
As for `Nc1nc2c(c(=O)[nH]1)N=C(CNc1ccc(C(=O)NC(CCC(=O)O)C(=O)O)cc1)CN2` (stereo not drawn), in assay [4], the Potency entry was “inactive”.
For the compound `CC(C)CC1NC(=O)C(CCCN)NC(=O)C(C(C)C)NC(=O)C2CCCN2C(=O)C(Cc2ccccc2)NC(=O)C(CC(C)C)NC(=O)C(CCCN)NC(=O)C(C(C)C)NC(=O)C2CCCN2C(=O)C(Cc2ccccc2)NC1=O` (stereo not drawn) (cyclo(FPV[Orn]LFPV[Orn]L); configuration not given here), the Potency in assay [2] is 4550 nM (active); in assay [3] it was 12600 nM (active); in the assay on CP215, 1.1 nM (active); in the assay with CP256 it was 4 nM (active); in the assay on CP260, 0.9 nM (active); with GB4, 0.5 nM (active). The figures for the Potency in the assay on ICS and in the assay with W2 were 0.3 nM (active) and 0.2 nM (active), respectively.
As for `CC[C@H](/C=C/[C@@H](C)[C@H]1CC[C@H]2C3CC=C4C[C@@H](O)CC[C@]4(C)C3CC[C@]12C)C(C)C` (stereo partly drawn), in [4], the Potency result was “inactive”.
The same measure, in the same setting: as for `O=C(/C=C/c1ccc(O)cc1)c1c(O)cc(O)cc1O`, the entry is “inactive”.
Turning to `NCCCC(N)CC(=O)NC1CNC(=O)C(C2CC(O)N=C(N)N2)NC(=O)/C(=C/NC(N)=O)NC(=O)C(CO)NC(=O)C(CO)NC1=O` (stereo not drawn) (ξβ3hOrn-[Dap]SS[ΔAla(Z-3-ureido)][X2]; lactam 1-C; configuration not given here), the Potency entry (in assay [1]; in [2]; in assay [3]; with CP256; in the assay on CP260; in the assay on GB4) was “inactive” each time. Besides, the Potency result with W2 is “inactive”.
As for `O=C(O)c1ccccc1-c1c2cc(Br)c(=O)c(Br)c-2oc2c(Br)c(O)c(Br)cc12`, the Potency result (in assay [3]; with CP215; with CP256; in the assay with CP260; in the assay with DIV14; in the assay with DIV17) was “inactive” in each case. For the same compound, the Potency entry in the assay with GB4 and with ICS was “inactive” throughout.
Turning to `CC(=O)OCC1=C(C(=O)O)N2C(=O)C(NC(=O)Cc3ccccc3)C2SC1` (stereo not drawn), the Potency entry (in [2]; in assay [3]; with CP215; in the assay with CP256; with CP260; in the assay with DIV14) was “inactive” in each case. For the same compound, the Potency result in the assay on DIV17, in the assay with GB4, with ICS and in the assay on W2 was “inactive” in each case.
Consider `O=C(/C=C/c1ccccc1)c1cccs1`, for which the Potency entry in assay [4] was “inactive”.
As for `CC(C)CC(NC(=O)C(COC(C)(C)C)NC(=O)C(Cc1ccc(O)cc1)NC(=O)C(CO)NC(=O)C(Cc1c[nH]c2ccccc12)NC(=O)C(Cc1cnc[nH]1)NC(=O)C1CCC(=O)N1)C(=O)NC(CCCN=C(N)N)C(=O)N1CCCC1C(=O)NNC(N)=O` (stereo not drawn), the Potency entry (in assay [1]; in assay [2]; in the assay with CP215; with CP256; in the assay with DIV14; with DIV17) was “inactive” each time. For the same compound, the Potency entry with GB4, in the assay on ICS and in the assay on W2 was “inactive” in each case.
Regarding `COc1cc2c(C(=O)c3ccccc3)c3c4c(cc(OC)c(OC)c4c2cc1OC)CCN3C`, the Potency entry in assay [4] was “inactive”.
As to `CCC(Oc1ccccc1)C(=O)NC1C(=O)N2C1SC(C)(C)C2C(=O)O` (stereo not drawn), the Potency result (in assay [2]; in [3]; in the assay on CP215; in the assay with CP256; in the assay on CP260; in the assay on DIV17) was “inactive” throughout. The Potency entry in the assay on GB4, in the assay on ICS and in the assay on W2 was “inactive” in each case.
`Cc1csc(-c2nc3ccccc3n2C)n1`: the Potency entry in [4] is “inactive”.
Same read-out and setting: to `CCOc1ccc(/C=C/C(=O)c2cccs2)cc1` belongs “inactive”.
Same read-out and setting: to `COc1ccc2c(=O)c(-c3ccccc3)coc2c1` belongs “inactive”.
Take `O=C(N[C@@H](c1ccccc1)[C@@H]1C[C@H]1C(=O)NCc1ccccc1)OCc1ccccc1`: the compound was called inactive in assay [5].
On the same count and under the same terms, to `COC(=O)[C@@]1(Cc2ccc(OC)cc2)[C@H]2c3cc(C(=O)N4CCCC4)n(Cc4ccc(C)c(F)c4F)c3C[C@H]2CN1C(=O)c1ccccc1` belongs “inactive”; to `CCc1c2c(nc3ccc(OC)cc13)OC(CC)C2` (stereo not drawn), “inactive”; to `C[C@@H](C(=O)Nc1ccc2ccccc2c1)[C@@H]1C[C@@]1(C)[C@@H](NC(=O)c1cccnc1)c1ccccc1`, “inactive”.
